The text below walks through data of article PMC12136788.

To fix the notation:
B1: ENSG00000052841:stop:overlap|stop_codon|ENSG00000052841|stop_codon|NA|stop_codon (ssRNA)
RNA: GGGAGUUCUACAGUCCGACGAUCAGAACCGAAUCCAGACCAUCCAGUGUCACUUAAUGCUGAAGAAGGGACGGCGCUCUCCUUAGUGCACUUCUUCCUUCUCUCUUUCUCUUUACUCAUGCUCUAAAAAAAAAGAAUAAGAAACAACAGAGGAUUGAGCAUCA
B2: chr5:136174412:136174513:+|CDS|ENSG00000113658|unk|total|mutant (ssRNA)
RNA: GGGAGUUCUACAGUCCGACGAUCUAUGUUGGUGGAGAGGUGUAUGCGGAAUGCCUCAGUGACAGCAGCAUAUUUGUACAGAGCCGGAACUGCAACUUUCAUCAUGGCUUUCAUCCCACCACUGUCUGUAAGAUUCCCAGCAGCCAACAGAGGAUUGAGCAUCA
B3: chr8:116846039:116846140:-|3pUTR|ENSG00000164754|msi1|FALSE|bound_elsewhere (ssRNA)
RNA: GGGAGUUCUACAGUCCGACGAUCACAUUCAAUAUGAUGUGCCUGUAAACCAAGGAGUUUUCCCCGUUUGUAAAAAGACAUUGUAGAUAAUUGAAUGUUUGAUUUUAGAAAGGUCAUUAGUUUCUUGUUACACAUUUUGUUAGUCAACAGAGGAUUGAGCAUCA
B4: chr12:98549999:98550103:+|3pUTR|ENSG00000120802|unk|total|mutant (ssRNA)
RNA: GGGAGUUCUACAGUCCGACGAUCUGUUUCCCAUACUGUUUUCAGCCUUUUGUUUAUAAUCCGAAAUUGUGAGAAGCUUCAUUCCGUGUUUAAAAAUGUGGGGAGAUAAAUCAGACUUAACAUGUAUGUAAGAUCAAUUCACUUCAACAGAGGAUUGAGCAUCA
B5: chr6:57184343:57184440:+|3pUTR|ENSG00000112208|msi1_unk|FALSE|overlapping (ssRNA)
RNA: GGGAGUUCUACAGUCCGACGAUCUCUUCAGUUUUGUGAAUAACAAAACUAGCAAUAUUUUAAUUAUCUAUCUAGAGAUUUUUUAGAUUGAAUUCUUGUCUUGUACUAGGAUCUAGCAUAUUUCACUAUUCUGUGGAUGAAUACCAACAGAGGAUUGAGCAUCA
B6: chrX:129805617:129805718:-|3pUTR|ENSG00000188706|msi1|FALSE|unique (ssRNA)
RNA: GGGAGUUCUACAGUCCGACGAUCUCUUUUCCCAUUAGAUAUAUGUAAGUAGUUGUAGUAGAGAUAAUAAUUGACAUUUCUCGUAGACUACCCAGAAACUUUUUUAAUACCUGUGCCAUUCUCAAUAAGAAUUUAUGAGAUGCCCAACAGAGGAUUGAGCAUCA
B7: chr13:110149936:110150037:-|3pUTR|ENSG00000187498|msi1|FALSE|unique (ssRNA)
RNA: GGGAGUUCUACAGUCCGACGAUCUUCUUGUAUUAUAAUUAAUUUUCUACCCCCAGAGAUAAAUGUUUGUUUAUAUCACUGUCUAGCUGUUUCAAAAUUUAGGUCCCUUGGUCUGUACAAAUAAUAGCAAUGUAAAAAUGGUUUCAACAGAGGAUUGAGCAUCA
B8: chr2:24000049:24000165:+|3pUTR|ENSG00000173960|unk|FALSE|unique (ssRNA)
RNA: GGGAGUUCUACAGUCCGACGAUCGUAGCAUAUGACUGGAAACUAUAUUCAGUGCACUUUCUCCAAAAGACUACCCAGAAAAAUAGACUUAUUUUCAAAUACCAGUUAUCAAGAUAUAUUAAAUAGCUGUAUUGUUUAGAAUCUCAACAGAGGAUUGAGCAUCA
B9: chr12:98549999:98550103:+|3pUTR|ENSG00000120802|unk|FALSE|unique (ssRNA)
RNA: B4 RNA with C60U, C61A, C83U, C84A
B10: chr12:909583:909684:+|3pUTR|ENSG00000060237|unk|FALSE|bound_elsewhere (ssRNA)
RNA: GGGAGUUCUACAGUCCGACGAUCUAGCUCUGUCCUUUACUUAUUGAGACACUUUAACUUUUUCCUUUGUAUUUCCAUUGUAUUAGAUAAAUAAAUGUGAAUGUAAAAUUGUAUAAAUUACUGUACUUGAAUACUUCUGUUUCCCAACAGAGGAUUGAGCAUCA
B11: chr11:10797513:10797714:-|3pUTR|ENSG00000110321|msi1_unk|FALSE|overlapping (ssRNA)
RNA: GGGAGUUCUACAGUCCGACGAUCUUCUGCAUAAGGUUUUUUUGUAGUGUAAUGUCUUAAUCAUAGUCUACCAUCAAAUAUUUUAGGAGUAUCUUUAAUGUUUAGAUAGUAUAUUAGCAGCAUGCAAUAAUUACAUCAUAAGUUCAACAGAGGAUUGAGCAUCA
B12: chr22:43879677:43880794:-|three_prime_utr|ENSG00000100341|control|control|control (ssRNA)
RNA: GGGAGUUCUACAGUCCGACGAUCGAGAAAGGAGGACAGCCACAGAGACACAUGUCUUACUUUCAGAAUUUCCACGGGGGGACUAGGAGGGCAGCAUUGCUGGGGAGAGGGGCUCCUGUUCUGCCGUGGAGCUGCCCACGGAGCCAACAGAGGAUUGAGCAUCA
B13: chr3:115809552:115809653:-|3pUTR|ENSG00000185565|unk|total|mutant (ssRNA)
RNA: GGGAGUUCUACAGUCCGACGAUCCUCCCUCACCUCUCCUCACCUCCACCCCCUCCCCAGAGCACCCGUCAUGCCGCAAAUGCCCGGAAGUGCCAUUUUCAUUUUCUCCACUGUGCGUGUGUGCUCAAGUCUUUCGCUCUCACGCAACAGAGGAUUGAGCAUCA
B14: chr4:145760401:145760502:-|3pUTR|ENSG00000151612|unk|FALSE|unique (ssRNA)
RNA: GGGAGUUCUACAGUCCGACGAUCUCCGUACUUUUCUCUGAAAGGAAUCUUGUCUUGUUAAACCCUAAAGAGAGUGUCCUUAAUAGCAAUCAGCACUUGUAAGCUUAUAUACUGGUGCAUUUGGUUUUCUGUUGGGUGAAUGCGCAACAGAGGAUUGAGCAUCA
B15: chr1:160214333:160214525:+|3pUTR|ENSG00000162734|msi1|FALSE|unique (ssRNA)
RNA: GGGAGUUCUACAGUCCGACGAUCCUACAGUGUUUUCCUUUGCACCGAUCCCCACCCCAAUUCAAUCCCGGAAGGGACUUACUUAGGAAACCCUUCUUUACUAGAUAUCCUGGCCCCCUGGGCUUGUGAACACCUCCUAGCCACCAACAGAGGAUUGAGCAUCA
B16: chr12:56205560:56205676:-|3pUTR|ENSG00000181852|unk|FALSE|unique (ssRNA)
RNA: GGGAGUUCUACAGUCCGACGAUCCUCUUGUGGCACAGGCCAUAAUUGUUCCAUAGACCCCUCUCUAGCCCUGUGACUGUAGUUAGUUACUUUGAUAAUUUUCUUUGGCCAUUGUUUGUUUAUAUUUCACAAACUCCACCUACUCAACAGAGGAUUGAGCAUCA
B17: chr19:3536616:3536717:+|3pUTR|ENSG00000105325|msi1|total|mutant (ssRNA)
RNA: GGGAGUUCUACAGUCCGACGAUCACCGCCGCAGGGCCAGGCGGACGGCGUGAGGUUUGUGUUGGGGCUGGUUCUGCCCAUGCCCGGGGGUGGGGGAGCUCCCAGGACAGACCAGCCUUGUUUCUCAUGUAAUGCAGUGACGCUCAACAGAGGAUUGAGCAUCA
B18: chr19:12699869:12699961:-|3pUTR|ENSG00000105576|msi1_unk|FALSE|overlapping (ssRNA)
RNA: GGGAGUUCUACAGUCCGACGAUCGAGGGUGGGGGUGUAGUUACUUCCCAGUUGGCCAGAAAACUGGGCCUUGCAGACCCCCUUAGCAUUUUUUCCCUUUUUUUCCUUCCCUGCUUUCUACUUCUUUGGGGAGCCCCUUGUGUUCAACAGAGGAUUGAGCAUCA
B19: chr20:63933867:63933968:+|3pUTR|ENSG00000101152|msi1|FALSE|unique (ssRNA)
RNA: GGGAGUUCUACAGUCCGACGAUCAUCAGAGUGGGCCCCUUGCCAGGUGGCUUUUCAGUUACAGAGUCCAGUGGACCAUUUUGUAGAACCAUGCAGCUCCCUGCGGAAGGUGGGGUAGGGUGGGAAAGAGGAGCAGGUCUGGAGCAACAGAGGAUUGAGCAUCA
B20: chr17:50110931:50111032:+|3pUTR|ENSG00000005882|unk|FALSE|unique (ssRNA)
RNA: GGGAGUUCUACAGUCCGACGAUCUGUGCCCAGACAUGUGUGCUCAGGGUGGCUUUCUCCCUAGGACCUUCUGUGUAUAUAGUUAGUUUUAUAACCCUGAAUGCCCCCACCCUUCCCCUAAGCACACAGGGGUUAAAGCUGUGUCAACAGAGGAUUGAGCAUCA
B21: chr4:48579112:48579224:-|CDS|ENSG00000075539|unk|FALSE|bound_elsewhere (ssRNA)
RNA: GGGAGUUCUACAGUCCGACGAUCCUCUAUUGCCCUAGCUCGAUAGAUUUACAAACUUUAGCAGAAUGGAACUCUUCUCCUAUUAGCCACCAGUUUGAUGUGAUUAGUCCAUCACAUAUAUGGAUAUUUGCACAUGUGACCCAACAACAGAGGAUUGAGCAUCA
B22: chr15:74955373:74955475:-|3pUTR|ENSG00000178718|unk|FALSE|unique (ssRNA)
RNA: GGGAGUUCUACAGUCCGACGAUCGGACAGUUUUCCUUUCUAGUUUUCUUUCCCCUGCUUCAGAGGAGCAUCUCUGAGGGUUCUAGCUCUUUUAACACCCCUUUUCCCCCUGCUGGCCCAGAGGGAGACCCAGGACUGAACUCUCAACAGAGGAUUGAGCAUCA
B23: chr12:53210768:53210868:-|3pUTR|ENSG00000172819|msi1_unk|FALSE|overlapping (ssRNA)
RNA: GGGAGUUCUACAGUCCGACGAUCAGGGGGGAUGCUGCUUAGCUGAUCCCGCCCUGACCCAGAGGAAGCCUCUAUUUAUUUAUUAGCUUUUGUUUACACCGUGGAAUUGACCCCUUCCUCCAGGGGUCUUGGGUGGGGGAGCCCCAACAGAGGAUUGAGCAUCA
B24: chr17:49053040:49053141:+|3pUTR|ENSG00000159217|unk|FALSE|unique (ssRNA)
RNA: GGGAGUUCUACAGUCCGACGAUCCUCAGCUCCUGUGAGGGGUCUGGUUAGGAGAGAGCCAUUUUUAAGGACAGGGAGUUUUAUAGCCCUUUUCUACUUUCCUCCCCUCCUCCCAGUCCUUAUCAAUCUUUUUUCCUUUUUCCUCAACAGAGGAUUGAGCAUCA
B25: chr17:27756765:27757353:-|three_prime_utr|ENSG00000007171|control|control|control (ssRNA)
RNA: GGGAGUUCUACAGUCCGACGAUCCAAGUCUUAUUUCCUCAACGUUGCUCCCCAUCAAGCCCUUUACUUGACCUCCUAACAAGUAGCACCCUGGAUUGAUCGGAGCCUCCUCUCUCAAACUGGGGCCUCCCUGGUCCCUUGGAGCAACAGAGGAUUGAGCAUCA
B26: chr11:2944997:2945113:-|3pUTR|ENSG00000205531|unk|FALSE|unique (ssRNA)
RNA: GGGAGUUCUACAGUCCGACGAUCCUGUGUAGAGUAGGGCCCUGUUCUCCUUAGGAUGUUGCUUCUUGAUUUUUUUUUUUUUUUAGGGGUGGGUCAGGGUUGUGACACACCAGCCCAGGUGAGAGCUGCUGCGGGUCACCUCAUCAACAGAGGAUUGAGCAUCA

Positions count from the first letter of the chain named. Whole data set: some 5,800 sequences, median “enrichment r” near 0.68, cut for the highest 2% near 11. This excerpt belongs to a sample that is enriched for the highest values.

This experiment has as its target T1, UNK ZnF1-6 (called full-length) (human, UniProt Q9C0B0 30-357).
T1 sequence: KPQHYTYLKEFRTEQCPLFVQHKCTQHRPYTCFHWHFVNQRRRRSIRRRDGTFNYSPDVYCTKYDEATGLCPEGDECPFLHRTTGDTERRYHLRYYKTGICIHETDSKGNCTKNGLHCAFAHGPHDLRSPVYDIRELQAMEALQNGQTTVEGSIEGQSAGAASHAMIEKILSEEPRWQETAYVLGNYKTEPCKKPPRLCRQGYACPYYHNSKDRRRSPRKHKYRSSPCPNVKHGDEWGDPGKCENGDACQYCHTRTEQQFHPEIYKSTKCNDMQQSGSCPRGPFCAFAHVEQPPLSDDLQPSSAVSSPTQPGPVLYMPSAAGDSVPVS
Put plainly: nsRBNS (natural sequence RNA bind-n-seq); RBNS binding buffer (assumed for nsRBNS): 25 mM Tris pH 7.5, 150 mM KCl, 3 mM MgCl2, 0.01% Triton X-100, 500 ug/ml BSA, 20 U/ml SUPERase-In, 4 C; UNK is unkempt and MSI1 is Musashi-1; names of the RNAs are library labels; protein concentration not given here; high values mean tight binding.
B1: the binding signal amounted to 0.995 enrichment R. The figure for B2 is 0.849 enrichment R; for B3 it is 5.22 enrichment R.

B4 had a binding signal of 0.419 enrichment R. Molecule B5 came in with a binding signal of 6.31 enrichment R.

B6 showed a binding signal of 101 enrichment R. The figure for B7 is 119 enrichment R. The molecule B8 gave a binding signal of 3.33 enrichment R. The same measure for B9: 6.12 enrichment R.

For B10, the binding signal stood at 12.7 enrichment R. The same measure for B11: 1.96 enrichment R; for B12: 1.05 enrichment R. For the molecule B13, the binding signal was 1.88 enrichment R. The same measure for B14: 0.364 enrichment R; for B15: 2.33 enrichment R; for B16: 33.5 enrichment R. The figure for B17 is 0.79 enrichment R. Consider B18, for which the binding signal was determined as 15.5 enrichment R.

As to B19, the binding signal turned out to be 1.29 enrichment R.

For B20, the binding signal came out at 6.79 enrichment R. B21 registered a binding signal of 1.85 enrichment R. The figure for B22 is 10.8 enrichment R; for B23 it is 2.83 enrichment R; for B24 it is 3.9 enrichment R. The same measure for B25: 0.605 enrichment R; for B26: 22 enrichment R.
